Screening data (PubChem)
BAP1 block = inhibitors of BAP1 deubiquitinase, primary screen, biochemical, Ub-AMC fluorescence, kinetic; Ubiquitin carboxyl-terminal hydrolase BAP1 (Homo sapiens), Q92560; recombinant BAP1, Ub-AMC hydrolysis fluorescence kinetic; stronger effect = lower value; calls only at 20 µM; 72,000 compounds, 0.48% hits; AID 436, 2006;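 active = activity remaining at or below 50% of control, provided the compound also passes the data quality filters; inactive = the rest, including low values that fail the filters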
hDAT+cocaine = changed hDAT dopamine uptake under cocaine IC80, either direction, primary screen, cocaine antagonist project, cell-based, LLC-PK1 hDAT, [14C]-dopamine uptake, MLSMR. LLC-PK1 hDAT cells, [14C]-dopamine uptake with cocaine IC80; actives deviate in either direction. B-score at 10 µM. 110,000 compounds, 1.3% hits;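 active = Z score or B-score, a plate-position-corrected score, falls beyond the plate's 99.7% confidence bounds, in either direction; inactive = both scores lie inside the 99.7% bounds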
D1 mod = D1 CRE-luciferase signal change, two-sided – cell-based, HEK293 D1, dopamine EC30, D1 allosteric modulator project, primary screen. D(1A) dopamine receptor (Homo sapiens), P21728. dopamine EC30 potentiation; actives deviate in either direction. B-score at 10 µM. 58,000 compounds, 5.9% hits. AID 641, 2007;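 active = luminescence count or its row- and column-corrected plate score outside the 99.7% band of the plate's sample wells, on either side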
Target sequence (P21728 whole entry, looked up): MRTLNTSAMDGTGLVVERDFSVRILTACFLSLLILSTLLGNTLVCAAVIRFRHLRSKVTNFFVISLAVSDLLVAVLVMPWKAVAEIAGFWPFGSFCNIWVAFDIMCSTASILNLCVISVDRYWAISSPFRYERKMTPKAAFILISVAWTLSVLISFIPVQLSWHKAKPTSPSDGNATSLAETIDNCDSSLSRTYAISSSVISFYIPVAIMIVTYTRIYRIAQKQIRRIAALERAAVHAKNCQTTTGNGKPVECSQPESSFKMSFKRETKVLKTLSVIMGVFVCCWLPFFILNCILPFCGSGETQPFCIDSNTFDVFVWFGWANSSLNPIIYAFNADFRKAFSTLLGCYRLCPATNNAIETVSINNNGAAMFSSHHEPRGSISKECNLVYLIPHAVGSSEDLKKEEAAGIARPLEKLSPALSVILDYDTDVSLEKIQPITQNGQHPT
D1 mod confirm = D1 receptor positive allosteric modulators, retest, confirmation, cell-based, HEK293 D1, CRE-luciferase, duplicate | shares compounds with D1 mod | dopamine EC30 potentiation; stronger effect = higher value | luminescence at 10 µM | 2,200 compounds, 88% hits;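 active = luminescence in either of two replicates above the same-plate mean plus 3 SD of the low-dose dopamine control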
D1 ag no DA = D1 receptor agonism without dopamine, confirmation, mechanism study for D1 allosteric modulator project, cell-based, HEK293 D1, CRE-luciferase, secondary assay 1 | shares compounds with D1 mod | luminescence, no dopamine; stronger effect = higher value | luminescence at 10 µM | 1,900 compounds, 0.8% hits; in the data active = luminescence above about 3900
Isoprot counter = counter-screen for D1 modulators: isoproterenol response in HEK293 cells | shares compounds with D1 mod | HEK293 D1 CRE-luciferase, isoproterenol EC30 counter-screen; stronger effect = higher value | luminescence at 10 µM | 2,200 compounds, 63% hits | AID 647;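 active = luminescence in either replicate above plate mean of wells with a partly effective reference agonist dose plus 3 SD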;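 also: isoproterenol raises cAMP through native beta-adrenoceptor Gs so signal bypasses D1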
Large screens that a line does not name were inactive (follow-up assays come after a bar, where shown). Many of the other results were omitted from the sample, so hits are more common in it than they were.

c1ccc(-c2nc(NC3CC3)nc(-n3ccnc3)n2)cc1	D1 mod 11 | D1 mod confirm 26636 | D1 ag no DA inactive | Isoprot counter 3844
CCn1c2ccccc2n2cc(-c3ccc([N+](=O)[O-])cc3)nc12	none (no result: hDAT+cocaine, D1 mod)
CCOC(=O)CSc1nc2c(c(=O)[nH]c(=O)n2C)n1C/C=C(/C)Cl	none
Cc1cc(Oc2ccccc2)nc(-c2ccccc2)n1	D1 mod 2.71 | D1 mod confirm 6804 | D1 ag no DA inactive | Isoprot counter 3112
Cc1cc2c(c(=O)n1Cc1ccccn1)C(c1ccc3c(c1)OCO3)C(C#N)=C(N)O2 (centres undefined)	none
Cc1cc(C)n(-c2nc3c(c(=O)[nH]c(=O)n3C)n2Cc2ccccc2)n1	D1 mod 7.93 | D1 mod confirm 11052 | D1 ag no DA inactive | Isoprot counter 3104
Cc1cc(-c2ccccc2)nc2cc(C(=O)NCc3ccco3)nn12	none (no result: BAP1 block, D1 mod)
C=CCSc1nc2sc3c(c2c(=O)n1CC(=C)C)CC(C)(C)OC3	none (no result: hDAT+cocaine, D1 mod)
CCC(=O)Nc1cc2c(cc1C(=O)c1ccccc1)OCCO2	D1 mod 13.4 | D1 mod confirm 15532 | Isoprot counter 3412
Cc1nc(N2CCN(C(=O)c3ccco3)CC2)c2c3c(sc2n1)CCCC3	none (no result: BAP1 block, D1 mod)
O=c1c(O)c(-c2cc(O)c(O)c(O)c2)oc2cc(O)cc(O)c12	none (no result: hDAT+cocaine, D1 mod)
Cc1ccc(C(=O)Nc2cc(-c3nc4ccccc4s3)ccc2C)cc1	none (no result: hDAT+cocaine, D1 mod)
COc1ccc(OC)c(C2=Nn3c(nnc3-c3ccco3)SC2)c1	none (no result: D1 mod)
Cc1ccc(N(Cc2ccco2)C(=O)c2cccc(S(=O)(=O)N(C)C)c2)cc1	D1 mod 2.96 | D1 mod confirm 11896 | D1 ag no DA inactive | Isoprot counter 3180
CCCC(=O)C1=C(O)C(C(=O)OC)C(C)(C)CC1=NC(C)(C)C (centres undefined)	none (no result: BAP1 block, D1 mod)
COc1ccc(-c2csc(C)n2)cc1OC	none (no result: BAP1 block, D1 mod)
COc1ccc(-c2cc3nc(C4CCN(C(=O)OC(C)(C)C)CC4)c(C(=O)O)cn3n2)cc1	D1 mod 9.2 | D1 mod confirm 14492 | D1 ag no DA inactive | Isoprot counter 4680
O=C1c2cccc([N+](=O)[O-])c2C(=O)N1c1ccc([N+](=O)[O-])cc1	none (no result: hDAT+cocaine, D1 mod)
CCCCCOC(=O)C1=C(C)NC2=C(C(=O)CCC2)C1c1cc(OC)c(OC)cc1Br (centres undefined)	none (no result: hDAT+cocaine, D1 mod)
CCCNc1nc2c(c(=O)[nH]c(=O)n2C)n1CCc1ccccc1	D1 mod 3.1 | D1 mod confirm 8752 | D1 ag no DA inactive | Isoprot counter inactive
NC(=O)c1cc2c(ccc3ccccc32)oc1=Nc1cccc2ccccc12	none (no result: hDAT+cocaine, D1 mod)
COc1ccc(C2=Nn3c(nnc3C3CCCCC3)SC2)cc1OC	none (no result: BAP1 block, D1 mod)
CC1CCCN(c2nc3c(c(=O)[nH]c(=O)n3C)n2Cc2ccccc2Cl)C1 (centres undefined)	D1 mod 4.5 | D1 mod confirm 12012 | Isoprot counter 3184
COc1ccc(-c2cc(C(=O)NCc3cccnc3)no2)cc1OC	D1 mod 4.2 | D1 mod confirm 9080 | Isoprot counter inactive
Cc1cccc(CC(C(=O)O)C(C)C(=O)O)c1 (centres undefined)	none (no result: hDAT+cocaine, D1 mod)
CC1=C(C(=O)OCCOc2ccccc2)C2(O)C(=O)c3ccccc3C2(O)N1 (centres undefined)	none (no result: hDAT+cocaine, D1 mod)
CC(C)OC(=O)CSc1nnc(-c2cnccn2)n1-c1ccccc1	D1 mod 5.08 | D1 mod confirm 7372 | D1 ag no DA inactive | Isoprot counter inactive
CCOC(=O)C(CC)Sc1nc2c(cnn2-c2ccccc2)c(=O)[nH]1 (centres undefined)	none
COc1ccc(/C=N/NC(=O)c2ccn[nH]2)cc1COc1ccc(Cl)cc1	none (no result: BAP1 block, D1 mod)
Fc1ccc(-c2cc(C(F)(F)F)nc(NCC3CCCO3)n2)cc1 (centres undefined)	D1 mod 5.5 | D1 mod confirm 8052 | Isoprot counter inactive
COc1ccc2cc(CN(Cc3cccs3)Cc3nnnn3Cc3ccccc3)c(=O)[nH]c2c1	none (no result: BAP1 block, D1 mod)
CCCCNC(=O)c1ccc2nc(-c3ccco3)c(-c3ccco3)nc2c1	D1 mod 3.85 | D1 mod confirm 8120 | D1 ag no DA inactive | Isoprot counter inactive
CC(=O)Oc1ccc2c3c(c(=O)oc2c1)CCC3	none (no result: hDAT+cocaine, D1 mod)
CCN(CC)c1cc2nc(C)n(Cc3ccccc3)c(=O)c2cc1NC(=O)C1CC1	none (no result: BAP1 block, D1 mod)
c1cncc(-c2cnc3ccccc3n2)c1	none (no result: hDAT+cocaine, D1 mod)
COC(=O)c1ccc(OC)c(CSc2nnc(COc3cccc(C)c3)o2)c1	none
COc1ccc(C(=O)Nc2cccc(NC(=O)c3cccc(Cl)c3)c2)cc1[N+](=O)[O-]	none (no result: hDAT+cocaine, D1 mod)
Nc1nnc(Cc2ccc(Cl)cc2)s1	none
Cc1oc(/C=N/NC(=O)CN(c2ccccc2Br)S(C)(=O)=O)cc1Br	none (no result: BAP1 block, D1 mod)
FC(F)(F)c1cc(-c2ccco2)nc(NCc2ccco2)n1	D1 mod 14.7 | D1 mod confirm 10384 | D1 ag no DA inactive | Isoprot counter 3632
C=CCOc1nc(N2CCCC2)nc(N2CCCC2)n1	D1 mod 24 | D1 mod confirm 26540 | D1 ag no DA inactive | Isoprot counter 4776
C1=Nc2c(NCc3ccccc3)ncnc2Oc2ccccc21	D1 mod 7.98 | D1 mod confirm 10088 | D1 ag no DA inactive | Isoprot counter 4088
O=C(CSc1nc2scc(-c3ccco3)c2c(=O)n1-c1ccccc1)NCC1CCCO1 (centres undefined)	none
Cc1ccc(-c2nnc3ccc(SCC(=O)N4CCCCC4)nn23)cc1	none (no result: hDAT+cocaine)
CCOC(=O)c1cc2c(=O)n3ccccc3nc2n(CCCOC)c1=NC(=O)c1cccnc1	D1 mod 3.8 (no result: BAP1 block, hDAT+cocaine) | D1 mod confirm 9344 | D1 ag no DA inactive | Isoprot counter inactive
Cc1cc(C(=O)N(C)C)sc1-c1ccccc1	none (no result: BAP1 block, D1 mod)
O=C(CSc1nc2ccccc2[nH]1)Nc1cc(C(F)(F)F)ccc1N1CCOCC1	D1 mod 4.04 | D1 mod confirm 7804 | Isoprot counter inactive
COc1ccc(-c2nc3n(c(=O)c2C#N)CCCS3)cc1	none (not shown: BAP1 block)
CCC(C)(C(=O)NC1CCCC1)N(Cc1ccco1)C(=O)c1ccc2c(c1)OCO2 (centres undefined)	D1 mod 4.86 | D1 mod confirm inactive | D1 ag no DA inactive | Isoprot counter inactive
COc1ccc(-c2ccc(SCC(=O)N3CCCC3)nn2)cc1OC	D1 mod 14 | D1 mod confirm 25344 | D1 ag no DA inactive | Isoprot counter 5500
